Bioassay records from PubChem BioAssay.
GBA mod: modulators of human glucocerebrosidase | Potency, µM | purified enzyme, resorufin glucoside fluorescence (screen aimed at inhibitors), 20 min | P04062 | actives 1.1% (n = 48,000); in the data active = potency below about 15 µM; inconclusive = mostly about 16 µM to 33 µM;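 also: potency is read from the fitted curve at half-maximal effect; the screen sought inhibitors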
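Compounds titrated against 0.2 nM normal enzyme, 30 uM resorufin beta-D-glucopyranoside substrate, citrate/phosphate buffer with taurocholate and tween-20, pH 5.9. Reaction ran 20 min at room temperature; fluorescence (Ex 548/Em 600) gave AC50.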
TSHR ag: agonists of human thyroid stimulating hormone receptor; HEK293-CNG-TSHR cells (CNG channel as cAMP sensor), membrane potential dye, cAMP; actives 0.48% (n = 73,000); Potency, µM (highest dose often 57.1 µM), inactives show top-dose activation, most hits filed as activators; AID 926; active = well fitted activation curve with a large enough effect in the main read-out, with a control signal flat, not every such curve was filed as active; inconclusive = small, poorly fitted or top-dose-only effect, or a change in a side signal; inactive = no such curve, though single readings can be large or run the other way; % of control where 0% means no effect;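 also: the control signal comes from parental cells without the receptor; potency is read from the fitted curve at half-maximal effect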
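HEK 293 cells stably expressing TSHR and a modified CNG channel, with CNG-only parental cells as counterscreen, were preloaded 60 min at room temperature with membrane potential dye containing 100 uM RO 20-1724. Compound exposure was 30 min, and depolarization was read as fluorescence at 590 nm.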
HEK293 cAMP ctrl: parental HEK293 cAMP activation (counter-screen) | actives 2.5% (n = 73,000) | parental HEK293 CNG cAMP sensor, membrane potential fluorescence | Potency, µM (doses to about 57.1 µM), for the others: at the top dose activation, usual class: activators; also: potency is read from the fitted curve at half-maximal effect; % of control where 0% means no effect; nearly all actives have a fitted effect of over 55% in size
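Parental HEK 293 cells stably expressing a modified CNG channel (no TSHR) report cAMP rise as membrane depolarization. Membrane potential dye with 100 uM RO 20-1724 was loaded for 60 min at room temperature, then compound added for 30 min; fluorescence read at 590 nm.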
Bst PK mod: modulators of Bacillus stearothermophilus pyruvate kinase. purified pyruvate kinase, luminescence ATP production; ribose 5-phosphate activator present at AC10. Potency, µM. actives 1.2% (n = 51,000). AID 361; in the data active = potency below about 11 µM; inconclusive = mostly about 12 µM to 25 µM;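 the screen sought inhibitors and activators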;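 also: potency is read from the fitted curve at half-maximal effect; scaled between full activation by ribose 5 phosphate and full inhibition by luteolin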
ERK AVP inh: blocks ERK signaling stimulated by vasopressin | HEK293-V1b, vasopressin-stimulated pERK AlphaScreen | Potency, µM (series often up to 57.5 µM), for the others: at the highest dose activity, negative = inhibition, actives largely listed as inhibitors | actives 0.99% (n = 72,000); also: potency is read from the fitted curve at half-maximal effect; % is scaled to controls: 0 for no effect and ±100 for the full control effect; nearly all actives have a fitted effect of over 55% in size
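HEK293 cells stably expressing V1b receptor, seeded overnight in 1% FBS, were treated with compounds for 30 min at 37C, then stimulated 5 min with 25 nM vasopressin; phospho-ERK read by AlphaScreen SureFire after lysis.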
Luciferase inh: firefly luciferase inhibition | P08659 | purified firefly luciferase, luminescence, 8 min | Potency, µM (highest dose often 57.1 µM), without a hit: at the top dose activity change, negative = inhibition, most hits filed as inhibitors | actives 2.2% (n = 72,000) | AID 411; also: potency is read from the fitted curve at half-maximal effect; % is scaled to controls: 0 for no effect and ±100 for the full control effect; nearly all actives have a fitted effect of over 40% in size
Target sequence (P08659 whole entry, looked up): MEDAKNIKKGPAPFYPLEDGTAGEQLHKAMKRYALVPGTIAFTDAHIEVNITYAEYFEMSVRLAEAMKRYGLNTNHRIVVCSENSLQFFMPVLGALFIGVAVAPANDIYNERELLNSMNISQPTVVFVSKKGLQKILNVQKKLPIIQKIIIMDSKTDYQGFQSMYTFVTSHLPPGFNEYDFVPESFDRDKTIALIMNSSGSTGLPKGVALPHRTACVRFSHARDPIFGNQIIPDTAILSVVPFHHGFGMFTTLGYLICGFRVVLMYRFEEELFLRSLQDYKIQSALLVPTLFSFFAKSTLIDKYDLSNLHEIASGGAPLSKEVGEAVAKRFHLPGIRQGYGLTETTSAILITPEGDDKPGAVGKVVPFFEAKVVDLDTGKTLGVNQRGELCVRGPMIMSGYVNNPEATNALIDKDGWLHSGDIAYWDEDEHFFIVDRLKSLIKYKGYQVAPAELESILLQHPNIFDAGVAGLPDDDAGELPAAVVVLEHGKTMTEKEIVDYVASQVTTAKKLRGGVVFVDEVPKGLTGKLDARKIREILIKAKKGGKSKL
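Titration-based qHTS; buffer 50 mM imidazole pH 7.2, 50 mM KCl, 7 mM MgCl2, 10 uM ATP, 0.01% Tween 20, 0.05% BSA; luciferase/luciferin detector mix added after compound; 8 min, ambient; luminescence.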
HEK293 cAMP cnt: raises cAMP in parental HEK293 cells lacking TSH receptor. shares compounds with TSHR ag. AID 953. activity change, negative = inhibition, % at 32.9 µM. 150 tested, under 10 active. parental HEK293 CNG biosensor, cAMP membrane potential fluorescence
An asterisk follows results filed as active; i = inactive; ? = inconclusive; nt = not tested or not shown; [ ] = dose if it differs, or a comment. The list is not random: actives were taken first. Their share in the collection is about 6.1%. Unless noted, calls follow the shape of the dose curve; as a rule, active = well fitted curve in the direction sought with a large enough effect; inconclusive = small, poorly fitted or top-dose-only effect, or another doubt; inactive = no such curve, though single readings can be large; an effect the other way counts as inactive or inconclusive.

SMILES	GBA mod	TSHR ag	HEK293 cAMP ctrl	Bst PK mod	ERK AVP inh	Luciferase inh	HEK293 cAMP cnt
COc1ccc2cc(C(=O)CCC(=O)O)ccc2c1	nt	0%[11.4 µM]	2%[11.4 µM]	nt	22%[11.5 µM]	?	nt
COCCNc1ncnc2ccc(-c3ccc(N(C)C)cc3)cc12	nt	-1%	-5%	nt	?	0%[2.29 µM]	nt
CCCc1cc(C(N)=O)c(NC(=O)c2cc(C)on2)s1	>77	-3%	2%	>57	-7%	-1%	nt
CS(=O)(=O)N1CCN(C(=O)c2cc(-c3cccs3)nc3ccccc23)CC1	>77	20µM*	-4%	nt	-14%	-26%	-5
O=C(CN(c1ccc2c(c1)OCCO2)S(=O)(=O)c1ccccc1)NCc1ccco1	>77	25µM*	1%	>57	-18%	1%	7
COc1cc2c(N3CCOCC3)cc(O)c(CC(=O)Nc3ccccc3)c2cc1OC	>77	32µM*	25%	>57	2%	0%	-11
Cc1occc1-c1nnc(SCC(=O)Nc2ccccc2)n1C(C)c1ccccc1 (stereo not given)	>77	7.9µM*	31%	>57	?	-2%	-10
c1ccc(CNc2ncnc3ccc(-c4ccc5c(c4)OCO5)cc23)cc1	nt	?	?	nt	?	1%[2.29 µM]	nt
O=C(O)c1cccc(N=Nc2c(S(=O)(=O)O)ccc3c2C(=O)c2ccccc2C3=O)c1O	nt	?	?	nt	0%[11.5 µM]	-1%[11.4 µM]	nt
Cc1cccc(-n2c(SCC(=O)NCc3ccco3)nc3ccccc3c2=O)c1	>77	?	?	>57	?	0%	nt
Cc1occc1-c1nnc(SCC(=O)NCc2ccc3c(c2)OCO3)n1CC(C)C	>77	16µM*	29%	>57	-6%	5%	10
COc1cccc(Nc2ncc3nc(-c4ccccc4)c(=O)n(C)c3n2)c1	nt	5%	29%	nt	-4%	1%[11.4 µM]	nt
COc1cc(/C=C\C(=O)CC(=O)/C=C\c2ccc(O)c(OC)c2)ccc1O	nt	?	-36%	nt	nt	-16%[11.4 µM]	nt
COc1ccc(C#CC2C=CC(OC(C)=O)C(COC(C)=O)O2)cc1 (stereo not given)	nt	3%[11.4 µM]	6%[11.4 µM]	nt	26%[11.5 µM]	nt	nt
Cn1c(SCc2ccc(C#N)cc2)nnc1-c1cccc(Cl)c1	>77	27%	17%	>57	6%	1%	nt
CCc1cc2c(nc1CC)CCN(CC/C(C)=N/O[C@@H](C)c1cn([C@@H]3COC[C@@H]3O)nn1)C2	nt	-2%[11.4 µM]	0%[11.4 µM]	nt	10%[11.5 µM]	0%[11.4 µM]	nt
Cc1cnc(NC(=O)c2ccc3c(c2)C(=O)N(Cc2ccco2)C3=O)s1	>77	-19%	-12%	>57	-27%	-11%	-11[25.6 µM]
Cc1cc(NC(=O)CSc2nc(-c3ccco3)cc(C(F)(F)F)n2)n(-c2ccccc2)n1	>77	?	?	>57	?	0%	nt
O=C(CSc1nncs1)NCc1ccc2c(c1)OCO2	>77	0%	4%	>57	0%	1%	nt
COc1ccc(CNc2oc(COc3ccccc3)nc2C#N)cc1	nt	nt	6%	nt	nt	nt	nt
CN(C)C(=O)c1ccc(-c2cc(NCc3cccs3)ncn2)cc1	nt	9%	9%	nt	-17%	0%[2.29 µM]	nt
Brc1ccc(Oc2nnnn2-c2ccccc2)cc1	nt	25µM*	21%	nt	22%	0%	20
Cc1oc2c(CN3CCOCC3)c(O)ccc2c(=O)c1-c1ccccc1	>77	11%	10%	>57	4%	0%	-37[25.6 µM]
CCOC(=O)c1ccc(NC(=O)c2ccc(CN3CCOCC3)cc2)cc1	nt	nt	20%	>57	32µM*	-6%	11
CCc1ccccc1NC1=NCC(=O)N1Cc1ccc(OC)cc1	>77	7.9µM*	27%	>57	-9%	2%	-6
CCCN1Cc2cccc(C(=O)Nc3ccc(N4CCN(CC)CC4)cc3)c2C1=O	?	-16%	-9%	nt	11%	-27%	nt
O=C(O)c1cc(-c2ccc3c(c2)OCO3)nc2ccccc12	>77	8%	5%	>11	-11%	-27%	nt
